Test results as given in article PMC4552634, “A New Set of Chemical Starting Points with Plasmodium falciparum Transmission-Blocking Potential for Antimalarial Drug Discovery” (PLoS ONE, 2015).
Read-outs that look alike come from different tables or passages of the source. In all, about 13,000 compounds went through this assay and about 3,200 (25%) showed an effect of 50% or more. This is one part of the list.

Tested on: P. falciparum stage V gametocytes
Design: BacTiter-Glo ATP luminescence viability of purified stage V gametocytes in 384-well plates, per cent inhibition versus DMSO
Details: 48 h, 5 µM, inhibitor

Compound	% Inhibition	% Inhibition (% Inhibition)
NC1CCN(Cc2ccc(-c3cccc(-c4nc5ccccc5[nH]4)c3)cc2)C1 (stereo not drawn) [TCMDC-133879]	58.35%	
COc1ccc(CCNCCCCCCNCCc2ccc(Cl)c(Cl)c2)cc1OC [TCMDC-131275]	106.4%	
CCCCSc1ccc2nc(-c3c[nH]c4ccc(C#N)cc34)cn2c1 [TCMDC-134704]	-54.07%	
COc1cccc(CNC(=O)NC2CCN(c3ccnc(Nc4ccc(F)cc4)n3)C2)c1 (stereo not drawn) [TCMDC-133604]	-32.96%	
O=C(Nc1cccc(-c2cccc(-c3nc4ccccc4[nH]3)c2)c1)c1ccncc1 [TCMDC-136955]	6.238%	
CC(C)n1cc(CN2CCCC(C(=O)Nc3cccc(-c4cc5ccccc5[nH]4)c3)C2)cn1 (stereo not drawn) [TCMDC-124681]	-62.3%	
CCc1sc(N2CCN(C)CC2)nc1C(=O)NCCc1ccc(Cl)c(Cl)c1 [TCMDC-134296]	25.24%	
Cc1noc(-c2ccc3c(c2)CCN(CCC2CCC(NC(=O)c4cc5ccccc5[nH]4)CC2)CC3)n1 (stereo not drawn) [TCMDC-139876]	-74.07%	
O=C(Cn1c(CCc2cccc(F)c2F)nc(=O)c2ccccc21)N(CCN1CCCC1)Cc1ccc(-c2ccc(C(F)(F)F)cc2)cc1 [TCMDC-141059]	66.66%	
CCN(CC)CCCN(CCCN(CC)CC)c1cc(C)nc(Nc2ccc3cc(Br)ccc3c2)n1 [TCMDC-137611]	92.7%	
CC(=O)Oc1cc(C)ccc1C1CCN(CCCCNC(=O)c2ccc(-c3ccc(C(F)(F)F)cc3)cc2)CC1 [TCMDC-138626]	28.6%	
O=[N+]([O-])c1cccc(CNCC2CCN(Cc3ccc(-c4ccccc4)cc3)CC2)c1 [TCMDC-141208]	17.3%	
Cc1cc(N[C@@H](Cc2ccccc2)C(=O)NCCOc2ccccc2)nc(NCC2CCCCC2)n1 [TCMDC-134933]	-5.307%	
COC(=O)c1cc(NC(=O)Nc2ccc(Cn3ncc(N4CCCNCC4)c(Cl)c3=O)cc2)cc(C(=O)OC)c1 [TCMDC-133324]	3.06%	
Cc1cccc2[nH]c(-c3cccc(-c4cccc(CN5CCC(CO)CC5)c4)c3)nc12 [TCMDC-133131]	-22.3%	
O=[N+]([O-])c1cc(/C=N/Nc2nc3ccccc3[nH]2)ccc1O [TCMDC-139076]	6.997%	
COc1cc(NC(=O)N2CCOC(CCN3CCC4(CCc5ccccc54)CC3)(c3ccc(Cl)c(Cl)c3)C2)cc(OC)c1 (stereo not drawn) [TCMDC-135338]	-0.7672%	
Cc1ccc(C2CCN(CCCCNC(=O)c3ccc(-c4ccc(C(F)(F)F)cc4)cc3)CC2)c(O)c1 [TCMDC-138538]	45.11%	
CNC(=O)c1ccccc1Nc1nc(Nc2ccc(CCN3CCN(C)CC3)cc2)ncc1Cl [TCMDC-133800]	8.334%	
CCC(CCON1C(N)=NC(N)=NC1(C)C)c1ccc(Cl)c(Cl)c1 (stereo not drawn) [TCMDC-131702]	42.49%	
COc1ccc(-c2nc(NC(=O)Cc3coc4cc(OC)ccc34)sc2C)cc1 [TCMDC-124497]	27.62%	
CCOc1ccccc1C1C(C(=O)C(C)(C)C)N2c3ccc(Br)cc3C=CC2C12C(=O)c1ccccc1C2=O (stereo not drawn) [TCMDC-125079]	103.1%	
COc1ccc(NS(=O)(=O)c2ccc(Oc3nc(C)nc4sc5c(c34)CCCC5)cc2)cc1 [TCMDC-124337]	4.693%	

Compound	% Inhibition	% Inhibition (% Inhibition)
CN(C)CCNCc1cccc(-c2ccc3c(Nc4ccc(Oc5ccccn5)cc4)ccnc3c2)c1 [TCMDC-138493]	98.43%	
CC1CCN(C(=O)CSc2nc(-c3ccc(C(C)C)cc3)no2)CC1 [TCMDC-124746]	17.92%	
CC1(C)N=C(N)NC(NOCc2ccc(Cl)c(Cl)c2)=N1 [TCMDC-131606]	-8.519%	
O=C(NCCCCN1CCC(c2ccc3ccccc3c2O)CC1)c1ccc(-c2ccc(Cl)cc2)cc1 [TCMDC-138663]	108.9%	
N#Cc1ccc2c(c1)CN(CC[C@H]1CC[C@H](NC(=O)/C=C/c3c[nH]c4ccccc34)CC1)CC2 [TCMDC-139191]		-21.51%
O=C(/C=C/c1ccc(Cl)c(Cl)c1)NCCCCCN1CCC(CCCNC(=O)Nc2ccc(C(F)(F)F)cc2)CC1 [TCMDC-139514]	102.3%	
N#Cc1ccc(C(=O)Nc2ccc(Cl)c(N3CCN(CCc4ccccc4)CC3)c2)cc1 [TCMDC-133534]	-15.74%	
Cn1c(Nc2cc(C(C)(C)C)on2)nc2cc(Nc3ccnc(Nc4cccc(S(=O)(=O)N5CCOCC5)c4)n3)ccc21 [TCMDC-134098]	97.72%	
Oc1ccc(Nc2nc(NCc3ccccc3)c3ccccc3n2)cc1 [TCMDC-125641]	-47.6%	
Cc1cnc(CCNC(=O)c2cc(-c3ccc(Cl)cc3)cs2)[nH]1 [TCMDC-133804]	0.312%	
CCOc1cc(C)ccc1C1CCN(CCCCNC(=O)c2cnc(-c3ccc(C(F)(F)F)cc3)[nH]2)CC1 [TCMDC-138581]	5.476%	
NC1CCN(Cc2cccc(-c3cccc(-c4nc5ccccc5[nH]4)c3)c2)C1 (stereo not drawn) [TCMDC-133875]	72.93%	
COc1ccc(NC(=O)/C=C/c2ccccc2Cl)cc1OCCN1CCC(NCc2ccccc2)CC1 [TCMDC-140746]	-31.11%	
O=C(NC1CC1)c1cnc(N2CCN(Cc3c(F)cccc3Cl)CC2)c(Cl)c1 [TCMDC-134607]	20.64%	
Cc1cc(=O)[nH]c2cc(Nc3ccnc(Nc4cccc(C(N)=O)c4)n3)ccc12 [TCMDC-138710]	20.95%	
O=C(NC1CC1)c1ccc(N2CCCC(COc3ccc4c(c3)CCCC4)C2)nc1 (stereo not drawn) [TCMDC-134263]	18.7%	
OC(c1ccccc1)C1CN(CCC2CC3CCC2C3)CCC1(O)c1ccccc1 (stereo not drawn) [TCMDC-131996]	-67.18%	
O=C(Nc1ccc([N+](=O)[O-])cc1Cl)c1cc(Br)cc(Cc2ccccc2)c1O [TCMDC-124004]	12.42%	
CCCOc1ccc(NC(=O)c2cccs2)cc1Cl [TCMDC-141129]	16.1%	
Cc1ccnc(NC(=O)c2cc(-c3cccc([N+](=O)[O-])c3)nc3onc(C)c23)c1 [TCMDC-124591]	3.347%	
O=C(/C=C/c1ccc(Cl)c(Cl)c1)NCCCCCN1CCC(c2c[nH]c3ccccc23)C(O)C1 (stereo not drawn) [TCMDC-139694]		-6.926%
NC(=NCCc1ccccc1Cl)c1ccc2ccccc2c1 [TCMDC-137524]	-3.713%	
CN(C)c1ccc(-c2csc(C(=O)NCC3CCN(Cc4ccc(C(C)(C)C)cc4)C3)c2)cc1 (stereo not drawn) [TCMDC-134449]	80.7%	

Compound	% Inhibition	% Inhibition (% Inhibition)
Cc1cccc2nc(-c3ccc(-c4ccc(CNCCCN5CCCC5=O)cc4)cc3)[nH]c12.O=C(O)C(F)(F)F [TCMDC-132763]	3.748%	
CCCC1(NC[C@@H](O)[C@H](Cc2ccccc2)NC(=O)c2cc(NCC)cc(N3CCCCS3(=O)=O)c2)CCC1 [TCMDC-135374]	23.04%	
Cn1cnc(-c2ccc3c(c2)CCN(CCC2CCC(NC(=O)/C=C/c4ccc(F)cc4)CC2)CC3)c1 (stereo not drawn) [TCMDC-140338]	59.86%	
CCc1cn2c3c(cc(C(=O)N[C@@H](Cc4cccc(Cl)c4)[C@H](O)CNC4CC4)cc13)N(C)S(=O)(=O)CC2 [TCMDC-135648]	29.4%	
CN(C)CC1CCCN1Cc1ccccc1-c1cnn(C)c(=O)c1Oc1cccc(C#N)c1 (stereo not drawn) [TCMDC-135097]	-59.69%	
CCc1cn(CC(=O)N(CCOc2ccc(-c3ccc(C(F)(F)F)cc3)cc2)CCN(CC)CC)c(SCc2ccc(F)cc2)nc1=O [TCMDC-140925]	116.2%	
CC[C@H]1CN2CC[C@@H]1C[C@H]2[C@H](O)c1cc(-c2ccc(Cl)c(Cl)c2)nc2ccc(O)cc12 [TCMDC-141362]	95.45%	
COc1cccc2sc(N3CCN(C(=O)c4ccc([N+](=O)[O-])o4)CC3)nc12 [TCMDC-125150]	57.22%	
Cc1ccc(C2(C)CN(CCCOc3cccc(-c4ccc(C(=O)NC(C)C)cc4)c3)CCO2)cc1 (stereo not drawn) [TCMDC-134386]	27.16%	
NC1CCCN(Cc2cccc(-c3cccc(-c4nc5ccccc5[nH]4)c3)c2)C1 (stereo not drawn) [TCMDC-133877]	56.31%	
CCN(CC)CCCC(C)Nc1c2ccc(Cl)cc2nc2ccc(OC)cc12 (stereo not drawn) [TCMDC-125480]	101%	
CC1(C)NC(N)=NC(=N)N1OCCSCCON1C(=N)N=C(N)NC1(C)C [TCMDC-131648]	6.143%	
CCCNc1ccc2nccc(CCN3CCC(NCc4ccc5c(c4)NC(=O)CS5)CC3)c2n1 [TCMDC-141619]	-14.28%	
Cc1cc(C2CCN(CCCCNC(=O)c3ccc(-c4ccc(C(F)(F)F)cc4)cc3)CC2)c(C)cc1OCC#N [TCMDC-138799]	37.57%	
CNc1ccc(CNCc2ccc(-c3ccc(-c4nc5cc(C(F)(F)F)ccc5[nH]4)s3)cc2)cc1.O=C(O)C(F)(F)F [TCMDC-132985]	42.48%	
CN(/N=C/c1ccc(Cl)cc1)c1nc(NCCc2ccc(O)cc2)nc(N2CCNCC2)n1 [TCMDC-138544]	44.17%	
CC(C)c1cccc(OCC2CCN(c3ncc(C(=O)Nc4ccccc4)cc3Cl)CC2)c1 [TCMDC-134262]	5.5%	
CCCCOc1cc(C)nc2ccc(NC(=O)COCC(=O)Nc3ccc4nc(C)cc(OCCCC)c4c3)cc12 [TCMDC-140149]	-34.05%	
CNC(=O)c1ccc2[nH]cc(C3CCN(CC4CCC(NC(=O)/C=C/c5ccc(Cl)c(Cl)c5)CC4)CC3)c2c1 (stereo not drawn) [TCMDC-139979]	15.16%	
CC(C)(C)OC(=O)N(Cc1cc(-n2nnnc2C(F)(F)F)ccc1O)[C@H]1CCCN(C(=O)OC(C)(C)C)[C@H]1c1ccccc1 [TCMDC-132022]	-21.48%	
Cc1cccc2nc(-c3cccc(-c4cccc(CNCC5CCCO5)c4)c3)[nH]c12.O=C(O)C(F)(F)F (stereo not drawn) [TCMDC-133104]	76.66%	
O=C(Nc1ccc(Cl)cc1)N[C@H]1CCN(Cc2ccc(OCCCN3CCCCC3)cc2)C1 [TCMDC-141787]	90.53%	
CC(C)C[C@H]1C(=O)N[C@H](C2Cc3ccccc3C2)C(=O)N1[C@@H](C(=O)Nc1ccccc1OCc1ccccc1)c1ccc(F)cc1F [TCMDC-138775]	-10.16%	
